From PubChem BioAssay AID2102 (Southern Research Specialized Biocontainment Screening …, 2009)
The campaign covered roughly 1,100 compounds. About 210 (19%) were called active. How the calls were made is not given here. The list is a sample of the results. Results with a measured potency or affinity are listed apart.

experiment: host cell cytotoxicity, dose response, cytotoxicity control for SV40 T antigen inhibitor project, selected hits (AID 2102); details: Host cell viability cytotoxicity counter-screen; series mostly up to 50 µM; viability: at the top concentration;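 further: cells exposed to compounds for 72 hours; 100% = mean of untreated cell control wells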

Compound	viability
Cc1cc(C)n(CCc2nc(-c3ccco3)cs2)n1	85.3% (inactive)
Nc1ccc(-c2nc3c(Cl)c(N)ccc3[nH]2)cc1	126% (inactive)
Nc1ccc2nc(CCCCCCc3nc4ccc(N)cc4[nH]3)[nH]c2c1	111% (inactive)
O=C1NC(=NCc2ccccc2)S/C1=C/c1ccc(O)cc1	89.2% (inactive)
CC(C)C(C(=O)O)N1C(=O)/C(=C/C=C/c2ccco2)SC1=S (configuration not stated)	123% (inactive)
C/C(=N/NC(=O)CSc1nc2ccccc2n1C)c1ccc(O)cc1	92.7% (inactive)
COc1ccc(NC2CCCN(C(=O)CCCn3cncn3)C2)cc1 (configuration not stated)	112% (inactive)
O=C1NC(=O)/C(=C/c2ccc(O)cc2)S1	101% (inactive)
O=C(O)Cc1c[nH]c2cccc(O)c12	92.2% (inactive)
O=C(CCc1ccc(O)c(O)c1)N/N=C/c1cc2c(cc1[N+](=O)[O-])OCO2	91.3% (inactive)
COc1ccc(CC(=O)N/N=C(\C)CC(=O)Nc2ccc(N(C)C)cc2)cc1OC	126% (inactive)
COc1ccc(/C=N/NC(=O)CCc2n[nH]c(=O)[nH]c2=O)cc1O	105% (inactive)
COc1cc(/C=C2\C(=O)NN(c3ccccc3)C2=O)ccc1OCC(N)=O	104% (inactive)
Cc1nnc(Nc2ccc(O)cc2)[nH]c1=O	110% (inactive)
O=S1(=O)N=C(Nc2ccc(O)cc2)c2ccccc21	115% (inactive)
CCOc1cc(/C=N/NC(=O)CCc2n[nH]c(=O)[nH]c2=O)ccc1O	99.8% (inactive)
C=CCn1c(SCC(=O)c2ccc(O)c(O)c2)nnc1-c1cccnc1	121% (inactive)
CCOC(=O)CNc1c(-c2ccc(O)cc2)nc2ccccn12	90.2% (inactive)
O=C(Nc1cccc(N2C(=O)C=CC2=O)c1)c1cccs1	110% (inactive)
COc1cc(/C=N/N=C(\N)c2nonc2N)ccc1O	115% (inactive)
COc1cc(-c2cc(=O)c3c(O)c(OC)c(OC)c(O)c3o2)ccc1O	97.4% (inactive)
COc1cc(C=C2C(=O)c3ccccc3C2=O)ccc1O	121% (inactive)
O=C(CC(=O)N/N=C/c1ccc(O)cc1)N/N=C/c1ccc(O)cc1	98.6% (inactive)
O=C(N/N=C/c1ccc(O)c(O)c1)N/N=C/c1ccc(O)c(O)c1	98.8% (inactive)
Oc1ccc(Nc2nc(Cl)nc(NCc3ccco3)n2)cc1	97.5% (inactive)
CCOc1cc(-c2ccc(N)c(OCC)c2)ccc1N	84.3% (inactive)

Compound	viability
Nc1cc(C(=O)O)ccc1Nc1ccccc1	88% (inactive)
Oc1ccc(-c2cn3c(n2)SCC3)cc1O	101% (inactive)
COc1cc(/C=C/C(=O)OCC(=O)Nc2ccc(S(N)(=O)=O)cc2)ccc1O	107% (inactive)
Nc1ccc2nc(CCCO)[nH]c2c1	125% (inactive)
COc1cc(/C=N/NC(=O)c2cccc([N+](=O)[O-])c2)ccc1O	120% (inactive)
COc1cc(C=C(C(C)=O)C(C)=O)ccc1O	103% (inactive)
O=c1ccc2cc(O)c(O)cc2o1	96.9% (inactive)
O=C(Nc1ccc(O)cc1)/C(=C\c1ccncc1)NC(=O)c1ccccc1	110% (inactive)
Cc1nnc(N/N=C/c2c(O)n(-c3cccc(C(F)(F)F)c3)c(=O)c3ccccc23)[nH]c1=O	89.5% (inactive)
COc1ccc(-c2cc(=O)oc3c(O)c(O)ccc23)cc1	102% (inactive)
O=C1CCCC/C1=C\Nc1ccc(O)cc1	97.2% (inactive)
O=c1cc(CN2CCN(Cc3ccccc3)CC2)c2ccc(O)c(O)c2o1	90.2% (inactive)
Oc1cnn(-c2ccccc2)c1	112% (inactive)
Nc1cc(CN2C(=O)c3ccccc3C2=O)cc(Cl)c1O	94.5% (inactive)
COc1cc(/C=N/Nc2ccnc(=O)[nH]2)ccc1O	109% (inactive)
COc1ccc(NC2CCCN(C(=O)c3ccc(OC)cc3OC)C2)cc1 (configuration not stated)	85.2% (inactive)
COc1ccc(NC2CCCN(C(=O)CCn3cccn3)C2)cc1 (configuration not stated)	97.3% (inactive)
COc1cc(/C=N/NC(=O)c2c(-c3ccccc3)noc2C)ccc1O	88.4% (inactive)
C/C(CC(=O)Nc1ccc2ccccc2c1)=N\NC(=O)c1ccc(O)c(O)c1	97.8% (inactive)
O=C(Nc1ccc(O)cc1)C1CC=CCC1 (configuration not stated)	94% (inactive)
CC(C)C(=O)c1ccc(O)c(O)c1	90.9% (inactive)
Cc1ccc(S(=O)(=O)N2CCN(CC(=O)N/N=C\c3ccc(O)c(O)c3)CC2)cc1	115% (inactive)
CCCSc1nc(O)c(C(c2ccc(OC)c(O)c2)c2c(O)nc(SCCC)n(C)c2=O)c(=O)n1C	104% (inactive)
COc1cc(Cn2nnc3ccccc32)ccc1O	91% (inactive)
Cc1ccc2c(c1C)NC(C(=O)O)C1CC=CC21 (configuration not stated)	111% (inactive)
CC(/C=N/n1c(-c2n[nH]c3c2CCC3)n[nH]c1=S)=C\c1ccco1	92.1% (inactive)

Compound	viability
Nc1nc(-c2cccs2)c(NC(=O)c2ccccc2)s1	99.8% (inactive)
O=C1CNC(=S)N1CCc1ccc(O)c(O)c1	106% (inactive)
N#CC1=C2SCN(Cc3ccco3)CN2C(=O)CC1c1ccc(Cl)cc1 (configuration not stated)	98.5% (inactive)
CCn1c(/C=C/c2ccc(O)c(O)c2)nc2ccccc2c1=O	85.1% (inactive)
Cc1cc(SCC(=O)N/N=C/c2ccc(O)c(O)c2)nc2ccccc12	86.3% (inactive)
O=C(CSc1nc2ccccc2o1)N/N=C/c1ccc(O)c(O)c1	90.5% (inactive)
O=C(N/N=C/c1ccc(O)c(O)c1)c1cc(-c2ccccc2)nc2ccccc12	99.2% (inactive)
O=C1ON=C(c2ccccc2)/C1=C/c1ccc(O)c(O)c1	107% (inactive)
O=C1C=CC(=O)N1c1ccc(O)cc1	104% (inactive)
Cc1nc(Cl)cc(N/N=C/c2ccc(O)cc2)n1	96.5% (inactive)
CCOc1ccc(N2Nc3n[nH]c(N)c3N2)cc1	94.2% (inactive)
Cc1c(NC(=O)CN2CCN(c3ccc(O)cc3)CC2)c(=O)n(-c2ccccc2)n1C	96.2% (inactive)
O=C1CC(N2CCN(c3ccc(O)cc3)CC2)C(=O)N1Cc1cccs1 (configuration not stated)	94.6% (inactive)
Cc1nc2ccc(N=NN(C)C)cc2[nH]1	96.2% (inactive)
O=C(Cn1c(=O)oc2ccccc21)Nc1n[nH]c(=S)s1	96.6% (inactive)
Cc1cc(C)c2c(CCl)cc(=O)oc2c1	86.8% (inactive)
CCSS(=O)(=O)c1cccc2cccnc12	92.4% (inactive)
O=C1/C(=C/c2ccncc2)SC(=S)N1Nc1ccccc1	102% (inactive)
CCc1cc2c(Nc3ccc(O)cc3)nc(C)nc2s1	95.3% (inactive)
COc1ccc(N2CCN(C(=O)CN(c3ccccc3)S(C)(=O)=O)CC2)cc1	89.1% (inactive)
CCOC(=O)N1CCN(c2ccc(O)cc2)CC1	97% (inactive)
O=C(C1CC1)N1CCN(c2ccc(O)cc2)CC1	103% (inactive)
O=C(c1ccc2ncsc2c1)N1CCN(c2ccc(O)cc2)CC1	103% (inactive)
O=C(CCC(=O)N1CCN(c2ccc(O)cc2)CC1)c1cccs1	98.9% (inactive)
Cc1cc(NC(=O)CN2CCN(c3ccc(O)cc3)CC2)no1	95.5% (inactive)
